What all share (conditions): mRNA level, 48 h; actives raise or lower the signal
Read-out in experiment [1]: Early growth response protein 1 (EGR1) transcription factor, EGR1 (gene 1958)
The experiment is described as follows: LTEA_HepaRG_EGR1: Life Technologies and Expression Analysis (LTEA) Assay for Early growth response protein 1 (EGR1) transcription factor using HepaRG (AID 2283490). The procedure, abridged:
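Differentiated human HepaRG cells in serum-free induction medium were exposed in duplicate for 48 h to eight concentrations (top 100 uM, half-log steps) in 0.5% DMSO. EGR1 mRNA was quantified by qRT-PCR, normalized to ACTB, GAPDH and POLR2A, and fitted bidirectionally versus DMSO.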

Read-out in experiment [2]: Ezrin (EZR), EZR (gene 7430)
The experiment can be described thus: LTEA_HepaRG_EZR: Life Technologies and Expression Analysis (LTEA) Assay for Ezrin (EZR) using HepaRG (AID 2283491). The procedure, abridged: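 Read-out is EZR transcript level by qRT-PCR, normalized to three housekeeping genes and fitted bidirectionally against the DMSO control. Human HepaRG cells received test chemicals for 48 h at eight half-log concentrations up to 100 uM in 0.5% DMSO.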

Read-out in experiment [3]: Cytochrome P450 3A7 (Homo sapiens) (UniProt P24462)
The experiment is described as follows: LTEA_HepaRG_CYP3A7: Life Technologies and Expression Analysis (LTEA) Assay for CYP3A7 using HepaRG (AID 2283492). The procedure, abridged: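 CYP3A7 transcript measured by qRT-PCR (ACTB, GAPDH, POLR2A normalization) after 48 h chemical exposure of HepaRG cells in duplicate. Eight half-log concentrations, maximum 100 uM, 0.5% DMSO vehicle; bidirectional curve fitting against DMSO baseline.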

Read-out in a further experiment: CYP3A5 (gene 1577)
The experiment can be described thus: LTEA_HepaRG_CYP3A5: Life Technologies and Expression Analysis (LTEA) Assay for CYP3A5 using HepaRG (AID 2283493). The procedure, abridged: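 Differentiated HepaRG cells in serum-free induction medium were dosed 48 h with test chemicals (8-point half-log series, top 100 uM, 0.5% DMSO, duplicate). CYP3A5 mRNA measured by qRT-PCR, normalized to ACTB, GAPDH, POLR2A; bidirectional fit versus DMSO.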

Read-out in experiment [4]: Fatty Acid-Binding Protein 1 (FABP1), FABP1 (gene 2168)
The experiment is described as follows: LTEA_HepaRG_FABP1: Life Technologies and Expression Analysis (LTEA) Assay for Fatty Acid-Binding Protein 1 (FABP1) using HepaRG (AID 2283494). The essentials: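 Differentiated human HepaRG cells were exposed in duplicate for 48 h in serum-free induction medium to 8-point half-log concentration series topping at 100 uM in 0.5% DMSO. FABP1 mRNA measured by TaqMan qRT-PCR, normalized to ACTB/GAPDH/POLR2A; bidirectional fit versus DMSO.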

Read-out in experiment [5]: Cytochrome P450 4A22 (Homo sapiens) (UniProt Q5TCH4)
The experiment is described as follows: LTEA_HepaRG_CYP4A22: Life Technologies and Expression Analysis (LTEA) Assay for Cytochrome P450 4A22 (CYP4A22) using HepaRG (AID 2283495). The procedure, abridged: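 Gene expression measured by qRT-PCR against three housekeeping genes (ACTB, GAPDH, POLR2A), with gain or loss fitted relative to 0.5% DMSO vehicle. HepaRG cultures received 48 h chemical treatment, top concentration 100 uM, half-log steps, duplicate wells.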

Read-out in experiment [6]: Cytochrome P450 7A1 (Homo sapiens) (UniProt P22680)
The experiment is described as follows: LTEA_HepaRG_CYP7A1: Life Technologies and Expression Analysis (LTEA) Assay for Cytochrome P450 7A1 (CYP7A1) using HepaRG (AID 2283496). The procedure, abridged: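 Gene expression endpoint in human HepaRG liver cells treated for 48 h with test chemicals (up to 100 uM, 0.5% DMSO). Values come from bidirectional concentration-response fitting versus DMSO.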

Read-out in experiment [7]: Glutathione S-Transferase (GSTA2), GSTA2 (gene 2939)
The experiment is described as follows: LTEA_HepaRG_GSTA2: Life Technologies and Expression Analysis (LTEA) Assay for Glutathione S-Transferase (GSTA2) using HepaRG (AID 2283497). The essentials: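 Human HepaRG cells, plated 48 h, then exposed in serum-free induction medium for 48 h to eight half-log concentrations up to 100 uM in 0.5% DMSO, duplicate. GSTA2 mRNA by qRT-PCR, normalized to ACTB/GAPDH/POLR2A; bidirectional fit versus DMSO.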

Read-out in experiment [8]: Glutamate-cysteine ligase catalytic (GCLC), GCLC (gene 2729)
The experiment is described as follows: LTEA_HepaRG_GCLC: Life Technologies and Expression Analysis (LTEA) Assay for Glutamate-cysteine ligase catalytic (GCLC) using HepaRG (AID 2283498). The essentials:
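Differentiated human HepaRG cells, plated 48 h then switched to serum-free induction medium, were exposed in duplicate for 48 h to 8 half-log concentrations topping at 100 uM in 0.5% DMSO. GCLC mRNA was quantified by qRT-PCR against ACTB, GAPDH and POLR2A.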

Activity calls are given as the source filed them. Rule for the calls: active = hit-call score of the fitted dose curve at least 0.9, where 1 is the maximum; inactive = score below 0.9.

Chain of Cytochrome P450 3A7 (Homo sapiens) (P24462 whole entry, looked up): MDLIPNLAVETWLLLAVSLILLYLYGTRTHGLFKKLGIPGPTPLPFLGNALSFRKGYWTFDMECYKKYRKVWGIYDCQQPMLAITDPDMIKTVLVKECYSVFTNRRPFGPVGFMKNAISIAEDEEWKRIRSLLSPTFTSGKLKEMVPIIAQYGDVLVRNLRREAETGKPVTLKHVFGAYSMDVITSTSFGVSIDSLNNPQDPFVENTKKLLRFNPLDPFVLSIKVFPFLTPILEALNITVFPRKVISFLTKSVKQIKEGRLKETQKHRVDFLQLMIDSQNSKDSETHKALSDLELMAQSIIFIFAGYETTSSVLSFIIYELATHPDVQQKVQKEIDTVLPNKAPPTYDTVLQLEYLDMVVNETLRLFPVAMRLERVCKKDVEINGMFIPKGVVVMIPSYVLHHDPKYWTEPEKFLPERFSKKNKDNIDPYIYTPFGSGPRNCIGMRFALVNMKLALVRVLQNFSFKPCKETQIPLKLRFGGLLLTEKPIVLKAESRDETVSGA

With `COC(=O)NS(=O)(=O)c1ccc(N)cc1`, the outcome (in [1]; in experiment [2]; in experiment [3]; with CYP3A5 (gene 1577); in experiment [4]; in [5]) was inactive. Further, the molecule was classed as inactive in experiment [6], in [7] and in [8].

`CCCCOCN(C(=O)CCl)c1c(CC)cccc1CC`: the molecule was classed as inactive (in experiment [1]; in [2]; in experiment [3]; with CYP3A5 (gene 1577); in experiment [4]; in experiment [5]). Besides, the outcome in [6], in [7] and in [8] was inactive.

The AC50 is the concentration at which the activity in the assay is half-maximal. As for `CCOP(=S)(OCC)Oc1nc(Cl)n(C(C)C)n1`, the outcome (in [1]; in [2]; in experiment [3]; in the experiment with CYP3A5 (gene 1577); in experiment [4]; in [7]) was inactive. In experiment [8], the call was inactive. Moreover, the figures for the AC50 in experiment [5] and in experiment [6] were 35.9 µM (active) and 2.01 µM (active), respectively.

For `CS(=O)(=O)c1ccc(C(=O)C2C(=O)CCCC2=O)c([N+](=O)[O-])c1`, the call (in [1]; in experiment [2]; in experiment [3]; in the experiment with CYP3A5 (gene 1577); in [4]; in experiment [5]) was inactive. Moreover, the molecule was called inactive in [6], in experiment [7] and in experiment [8].

Regarding `CCNP(=S)(OC)O/C(C)=C/C(=O)OC(C)C` (stereo unspecified), the outcome (in [1]; in experiment [2]; with CYP3A5 (gene 1577); in experiment [4]; in [5]; in experiment [6]) was inactive. For the same molecule, the call in experiment [7] and in [8] was inactive. Also, in experiment [3], the AC50 is 4.03 µM (active).

For the molecule `N#Cc1c[nH]cc1-c1cccc2c1OC(F)(F)O2`, the AC50 in experiment [1] was 50 µM (active); in [4] it was 50 µM (active); in experiment [5], 84.8 µM (active); in experiment [6], 69.9 µM (active); in experiment [7], 85.6 µM (active). The result (in [2]; in experiment [3]; in the experiment with CYP3A5 (gene 1577); in experiment [8]) was inactive.

For `COCC(=O)N(c1c(C)cccc1C)C(C)C(=O)OC` (stereo unspecified), the call (in [1]; in [2]; in [3]; with CYP3A5 (gene 1577); in experiment [5]; in [6]) was inactive. Also, the molecule was called inactive in experiment [7] and in experiment [8]. Moreover, the AC50 in experiment [4] was 31.7 µM (active).

As for `CO/N=C(/C1=NOCCO1)c1ccccc1Oc1ncnc(Oc2ccccc2Cl)c1F`, the concentration at half-maximal activity (AC50) was 12.7 µM (active) in experiment [1]; 0.973 µM (active) in [2]; 12.4 µM (active) in experiment [3]; 23.3 µM (active) in the experiment with CYP3A5 (gene 1577); 19.8 µM (active) in [4]; 20.5 µM (active) in experiment [5]. Moreover, the AC50 in experiment [6] is 24 µM (active); in experiment [7], 28.4 µM (active). Besides, in experiment [8], the call was inactive.

Regarding `Cc1nc(N(C)C)nc(OC(=O)N(C)C)c1C`, the result (in [1]; in experiment [2]; with CYP3A5 (gene 1577); in experiment [4]; in experiment [5]; in experiment [6]) was inactive. Further, the molecule was classed as inactive in [7] and in experiment [8]. In addition, the AC50 in [3] was 19.9 µM (active).

As for `O=C(O)c1c(Cl)ccc2cc(Cl)cnc12`, the call (in [1]; in [2]; in experiment [3]; with CYP3A5 (gene 1577); in experiment [4]; in experiment [5]) was inactive. Further, the molecule was called inactive in experiment [6], in experiment [7] and in [8].

Take `CNC(=O)Oc1cccc2ccccc12`: the molecule was called inactive (in [1]; in [2]; in experiment [3]; in the experiment with CYP3A5 (gene 1577); in experiment [4]; in [5]). Moreover, the result in [6], in [7] and in experiment [8] was inactive.

Regarding `CC1(C)CON(Cc2ccccc2Cl)C1=O`, the outcome (in experiment [1]; in experiment [2]; with CYP3A5 (gene 1577); in experiment [4]; in experiment [5]; in experiment [6]) was inactive. Besides, the molecule was called inactive in [7] and in experiment [8]. For the same molecule, the AC50 in experiment [3] is 1.47 µM (active).

As to `CNC(=O)N(C)c1nnc(C(C)(C)C)s1`, the call (in experiment [1]; in experiment [2]; in [3]; with CYP3A5 (gene 1577); in experiment [4]; in experiment [5]) was inactive. For the same molecule, the call in experiment [6], in [7] and in [8] was inactive.

Regarding `CC(C)NC(=O)N1CC(=O)N(c2cc(Cl)cc(Cl)c2)C1=O`, the molecule was called inactive (in [1]; in experiment [2]; in [3]; with CYP3A5 (gene 1577); in [8]). For the same molecule, the AC50 in experiment [4] is 13.2 µM (active); in [5], 8.83 µM (active); in experiment [6] it was 13.1 µM (active); in experiment [7], 25 µM (active).

For the molecule `CCN(CC)c1nc(C)cc(OP(=S)(OC)OC)n1`, the outcome (in experiment [1]; in [2]; in the experiment with CYP3A5 (gene 1577); in [5]; in experiment [6]; in experiment [7]) was inactive. Further, in experiment [8], the call was inactive. In addition, the AC50 in experiment [3] was 8.23 µM (active); in [4], 50 µM (active).

As to `COC(=O)N(C(=O)N1CO[C@@]2(C(=O)OC)Cc3cc(Cl)ccc3C2=N1)c1ccc(OC(F)(F)F)cc1`, the call (in experiment [1]; in [2]; in the experiment with CYP3A5 (gene 1577); in experiment [8]) was inactive. In addition, the AC50 in experiment [3] was 73.1 µM (active); in experiment [4], 40 µM (active); in experiment [5], 28.9 µM (active); in experiment [6] it was 31.8 µM (active); in experiment [7] it was 51.3 µM (active).

`C=CCOC(=O)C(C)(C)OC(=O)c1cc(-n2c(=O)cc(C(F)(F)F)n(C)c2=O)ccc1Cl`: the result (in [1]; in experiment [2]; with CYP3A5 (gene 1577); in experiment [4]; in experiment [5]; in experiment [6]) was inactive. Also, the call in [7] and in [8] was inactive. Besides, the AC50 in experiment [3] is 11 µM (active).

On to `CC1(C)C(C(=O)OC(C#N)c2cccc(Oc3ccccc3)c2)C1(C)C` (stereo unspecified), for which the result (in [1]; in [2]; in [3]; with CYP3A5 (gene 1577); in experiment [4]; in [5]) was inactive. The molecule was classed as inactive in experiment [6], in [7] and in experiment [8].

Regarding `Cc1cc(C)nc(Nc2ccccc2)n1`, the molecule was called inactive (in [1]; in experiment [2]; in experiment [3]; in the experiment with CYP3A5 (gene 1577); in [4]; in [5]). Further, the result in experiment [7] and in [8] was inactive. The AC50 in experiment [6] was 3.4 µM (active).

For the origin of these results see PubChem BioAssay (EPA / NIEHS).
